Reference: PubChem BioAssay (NCATS)
Unmarked numbers belong to inactive results. No rule for the calls is given here.

Test system: HIV-1 nucleocapsid protein NCp7 (binding to TG oligonucleotide)
Test: HIV Nucleocapsid (AID 346);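 also: potency is for inhibitors that block NC binding and lower polarization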
Conditions: HIV-1 NC / fluorescein-TGTGTGTG probe, fluorescence polarization
Outline: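 Fluorescence polarization binding of 100 nM HIV-1 NC to 10 nM fluorescein-labelled TG4xF oligonucleotide. Buffer was Hepes pH 7.5 with 250mM NaCl, 1uM ZnCl2, TCEP and 2-mercaptoethanol. Compounds were incubated 1 hr at room temperature before the read.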
Potency is read from the fitted curve at half-maximal effect.

| Compound | Potency |
| --- | --- |
| COc1ccc2[nH]cc(CCNc3ccnc(-c4ccccc4C)n3)c2c1 | > 20 µM |
| O=c1c(-c2cccc(Cl)c2)nc2cncnc2n1Cc1ccccc1Cl | > 20 µM |
| Cc1noc(C)c1C(=O)N1CCC2(CCCN(C(=O)Nc3cccc(F)c3)C2)CC1 | > 20 µM |
| CN(Cc1ccco1)c1ncncc1-c1ccc2c(c1)OCO2 | > 20 µM |
| CS(=O)(=O)N1CCC[C@@]2(CCN(c3ccncc3)C2)C1 | > 20 µM |
| O=S(=O)(c1ccccc1)N1CCC2(CCCN(c3ccncc3)C2)CC1 | > 20 µM |
| COc1cccc(Cn2c(=O)c(-c3cccs3)nc3cnc(N(C)C)nc32)c1 | > 20 µM |
| FC(F)(F)c1ccccc1-c1ccc2ncnc(NCc3cccnc3)c2c1 | > 20 µM |
| O=C(c1cc(C(F)(F)F)cc(C(F)(F)F)c1)N1CCC2(CCN(Cc3ccccc3)CC2)CC1 | > 20 µM |
| N#CCCn1c(=O)c(-c2ccccc2)nc2cnc(Oc3cccc(Cl)c3)nc21 | > 20 µM |
| CS(=O)(=O)N1CCC2(CCN(C(=O)Nc3cccc(C#N)c3)CC2)CC1 | > 20 µM |
| COCCNc1ncnc2ccc(-c3ccccc3OC)cc12 | > 20 µM |
| COCC(=O)N1CCC2(CCCN(C(=O)Nc3ccc(OC)cc3)C2)CC1 | > 20 µM |
| O=C(Nc1cccc(F)c1)N1CCCC2(CCN(C(=O)c3csnn3)CC2)C1 | > 20 µM |
| O=C(c1cccc(F)c1)N1CCC2(CCCN(c3cccc(-c4ccccc4)c3)C2)CC1 | > 20 µM |
| COc1ccc2[nH]cc(CCNc3ncncc3-c3ccccc3C)c2c1 | > 20 µM |
| O=C(c1cnccn1)N1CCC2(CCCN(Cc3ccncc3)C2)CC1 | > 20 µM |
| O=c1cnc2cncnc2n1Cc1ccccc1Cl | > 20 µM |
| COCCn1c(=O)c(-c2cc(F)cc(F)c2)nc2cnc(OCc3ccccc3)nc21 | > 20 µM |
| CC(=O)N1CCC2(CCN(Cc3nccs3)CC2)CC1 | > 20 µM |

| Compound | Potency |
| --- | --- |
| CCNc1ncc2nc(-c3ccc(F)cc3)c(=O)n(Cc3ccc(F)cc3)c2n1 | > 20 µM |
| COc1ccc2[nH]cc(CCNc3ccnc(-c4c(C)noc4C)n3)c2c1 | > 20 µM |
| c1nc(N2CCOCC2)c2cc(-c3ccoc3)ccc2n1 | > 20 µM |
| COc1ccccc1CNc1ccnc(-c2ccc3c(c2)OCO3)n1 | > 20 µM |
| COc1ccc(CNc2cc(-c3cccc(C#N)c3)ncn2)c(OC)c1 | > 20 µM |
| COc1cccc(-c2cncnc2Nc2ccc(F)cc2)c1 | > 20 µM |
| COc1ccc(NC(=O)N2CCC3(CC2)CCN(C(=O)c2csnn2)CC3)cc1 | > 20 µM |
| Cc1ccccc1-c1cc(N2CCNCC2)ncn1 | > 20 µM |
| COCCNc1cc(-c2ccccc2CN(C)C)ncn1 | > 20 µM |
| COc1ncc2ncc(=O)n(C)c2n1 | > 20 µM |
| O=C(c1csnn1)N1CCC2(CC1)CCN(c1ccccn1)CC2 | > 20 µM |
| Cn1cc(-c2nc3cnc(N4CCNCC4)nc3n(C)c2=O)c2ccccc21 | > 20 µM |
| CC(=O)N1CCC[C@@]2(CCN(Cc3ccc(C#N)cc3)C2)C1 | > 20 µM |
| Cc1noc(C)c1-c1nccc(-n2ccnc2)n1 | > 20 µM |
| CCNc1ncc2nc(CCc3ccccc3)c(=O)n(-c3ccc(OC)cc3)c2n1 | > 20 µM |
| O=c1c(-c2cc(F)cc(F)c2)nc2cnc(N3CCOCC3)nc2n1Cc1ccc(F)cc1 | > 20 µM |
| Cc1noc(C)c1-c1cc(NCc2cccs2)ncn1 | > 20 µM |
| CN(C)C(=O)c1ccc(-c2ccc3ncnc(NC4CCNCC4)c3c2)cc1 | > 20 µM |
| CN(C)C(=O)c1ccc(-c2ccc3ncnc(N(C)C)c3c2)cc1 | > 20 µM |
| COc1ccc2[nH]cc(CCNc3ncncc3-c3cccc(C#N)c3)c2c1 | > 20 µM |
